Assay [1] is described as follows: qHTS of pediatric cancer cell lines to identify multiple opportunities for drug repurposing: Primary screen for TC32 cells (AID 1347089). Further: nearly all actives have a fitted effect of over 60% in size. In short, it runs like this: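 TC32 cells, 500-1,000/well in growth medium, compound-treated 48 h at 37 °C; viability from CellTiter-Glo luminescence. Primary screen: MIPE 11-point (0.78 nM–46 µM final), NPC 8-point (0.59 nM–46 µM final); confirmatory at 11-point dilutions.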
A general note: In qHTS, concentration-response curves come from the screen itself.

The nature of assay [2]: qHTS of pediatric cancer cell lines to identify multiple opportunities for drug repurposing: Primary screen for DAOY cells (AID 1347090). Further: nearly all actives have a fitted effect of over 55% in size. In short, it runs like this: (§1)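 Eight- or eleven-point concentration series, 48 h treatment at 37 degrees C in growth media; readout CellTiter-Glo luminescence. Potency and efficacy were taken from the concentration-response curves.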
Assay [3] can be described thus: qHTS of pediatric cancer cell lines to identify multiple opportunities for drug repurposing: Primary screen for SJ-GBM2 cells (AID 1347091). In short, it runs like this:
as §1

Assay [4] is described as follows: qHTS of pediatric cancer cell lines to identify multiple opportunities for drug repurposing: Primary screen for A673 cells (AID 1347092). Further: nearly all actives have a fitted effect of over 45% in size. In short, it runs like this:
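A673 cells (500-1,000 cells/well) were treated 48 hours at 37 degrees C with compounds at 11-point (0.78 nM to 46 µM) or 8-point (0.59 nM to 46 µM) dilutions. Viability read by CellTiter-Glo luminescence; concentration-response curves fitted.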

A short description of assay [5]: qHTS of pediatric cancer cell lines to identify multiple opportunities for drug repurposing: Primary screen for SK-N-MC cells (AID 1347093). In short, it runs like this:
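Metabolically active cells were quantified by ATP-dependent luminescence (CellTiter-Glo, 15 min at room temperature) following 48 h treatment. Cells had been plated at 500-1,000 per well and settled for 5 h beforehand.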

Assay [6] in a line: qHTS of pediatric cancer cell lines to identify multiple opportunities for drug repurposing: Primary screen for NB-EBc1 cells (AID 1347095). The procedure, abridged: (§2)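 ATP-based luminescence (CellTiter-Glo) quantifies viability after a 48-hour exposure. Compounds are dosed across 8 or 11 final concentrations; DMSO and 2.3 µM bortezomib serve as controls.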
Assay [7] in a line: qHTS of pediatric cancer cell lines to identify multiple opportunities for drug repurposing: Primary screen for Saos-2 cells (AID 1347097). Further: nearly all actives have a fitted effect of over 40% in size. In short, it runs like this: as §2
Assay [8] in a line: qHTS of pediatric cancer cell lines to identify multiple opportunities for drug repurposing: Primary screen for SK-N-SH cells (AID 1347098). Further: nearly all actives have a fitted effect of over 65% in size. In short, it runs like this: (§3)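 Cells (500-1,000/well) rested 5 h, then received compounds for 48 h; metabolically active cells were measured by CellTiter-Glo luminescence. Final concentrations spanned up to 46 µM (MIPE, 11-point) or 0.59 nM-46 µM (NPC, 8-point) in primary screens, 11-point in follow-ups.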

Assay [9] is described as follows: qHTS of pediatric cancer cell lines to identify multiple opportunities for drug repurposing: Primary screen for NB1643 cells (AID 1347099). Further: nearly all actives have a fitted effect of over 50% in size. In short, it runs like this:
as §2

A short description of assay [10]: qHTS of pediatric cancer cell lines to identify multiple opportunities for drug repurposing: Primary screen for LAN-5 cells (AID 1347100). The procedure, abridged: (§4)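 Cells (500-1,000/well) in growth media were settled 5 h at 37 degrees C, then given compounds for 48 h. Viability was read as CellTiter-Glo luminescence. Primary runs used MIPE at 11 points (0.78 nM-46 µM) and NPC at 8 points (0.59 nM-46 µM); follow-ups used 11 points.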

Assay [11] in a line: qHTS of pediatric cancer cell lines to identify multiple opportunities for drug repurposing: Primary screen for OHS-50 cells (AID 1347103). Further: nearly all actives have a fitted effect of over 40% in size. The procedure, abridged: as §3
The nature of assay [12]: qHTS of pediatric cancer cell lines to identify multiple opportunities for drug repurposing: Primary screen for RD cells (AID 1347104). Further: nearly all actives have a fitted effect of over 55% in size. The procedure, abridged:
as §2

The nature of assay [13]: qHTS of pediatric cancer cell lines to identify multiple opportunities for drug repurposing: Primary screen for BT-37 cells (AID 1347094). In short, it runs like this: as §2
The nature of assay [14]: qHTS of pediatric cancer cell lines to identify multiple opportunities for drug repurposing: Primary screen for U-2 OS cells (AID 1347096). Further: nearly all actives have a fitted effect of over 50% in size. In short, it runs like this:
as §4

Assay [15] in a line: qHTS of pediatric cancer cell lines to identify multiple opportunities for drug repurposing: Primary screen for BT-12 cells (AID 1347101). Further: nearly all actives have a fitted effect of over 25% in size. The procedure, abridged: as §3
The nature of assay [16]: qHTS of pediatric cancer cell lines to identify multiple opportunities for drug repurposing: Primary screen for Rh18 cells (AID 1347102). Further: nearly all actives have a fitted effect of over 65% in size. The procedure, abridged:
as §4

The structures appear in SMILES notation. Inconclusive results are not listed. Calls of active or inactive are those of the source. The call rests on the fitted dose curve; in most records, active means well fitted curve in the direction sought with a large enough effect; inconclusive means small, poorly fitted or top-dose-only effect, or another doubt; inactive means no such curve, though single readings can be large; an effect the other way counts as inactive or inconclusive.
Potency means the concentration at half of the fitted maximal effect.

On to `CC(C)c1cc(C(=O)N2Cc3ccc(CN4CCN(C)CC4)cc3C2)c(O)cc1O`, for which the Potency was 1040 nM (active) in assay [1]; 935 nM (active) in [2]; 372 nM (active) in assay [3]; 296 nM (active) in assay [4]; 332 nM (active) in assay [5]; 132 nM (active) in assay [6]. For the same compound, the Potency in assay [7] is 935 nM (active); in assay [8] it was 482 nM (active); in assay [9] it was 187 nM (active); in assay [10], 209 nM (active); in assay [11] it was 769 nM (active); in assay [12], 209 nM (active).
With `Cc1cn(-c2cc(NC(=O)c3ccc(C)c(Nc4nccc(-c5cccnc5)n4)c3)cc(C(F)(F)F)c2)cn1`, the Potency result in assay [1], in assay [2], in assay [4], in [13], in assay [14] and in assay [7] was “inactive” in each case. Also, the Potency entry in assay [8], in [9], in assay [10], in assay [15], in assay [16] and in assay [11] was “inactive” throughout. Further, the Potency in assay [3] is 18700 nM (active); in [6], 23500 nM (active).
For `CN1CCN(Cc2ccc(NC(=O)Nc3ccc(Oc4cc(NC(=O)C5CC5)ncn4)cc3)cc2C(F)(F)F)CC1`, the Potency was 294 nM (active) in assay [1]; 590 nM (active) in [2]; 372 nM (active) in assay [3]; 148 nM (active) in [4]; 544 nM (active) in assay [13]; 590 nM (active) in assay [7]. The Potency in [8] was 764 nM (active); in [9], 526 nM (active); in assay [10], 2350 nM (active); in assay [15], 485 nM (active); in assay [11], 485 nM (active); in [12], 662 nM (active). Besides, in assay [14], the Potency result is “inactive”.
Consider `COc1ccc(C(=O)CC2(O)C(=O)Nc3c(Cl)ccc(Cl)c32)cc1` (configuration not stated), for which the Potency in [1] is 7390 nM (active); in [2], 3720 nM (active); in assay [3], 1180 nM (active); in [4], 2350 nM (active); in assay [5] it was 1180 nM (active); in [6] it was 418 nM (active). For the same compound, the Potency in [7] is 2090 nM (active); in [10] it was 1320 nM (active); in [15] it was 3430 nM (active); in assay [11], 4320 nM (active); in assay [12], 5900 nM (active). In addition, in [14], the Potency entry is “inactive”.
Regarding `O=C1CCC[C@@H]2[C@H]3CCC[N+]4([O-])CCC[C@@H](CN12)[C@@H]34` (some centres not stated), the Potency entry in assay [1], in [2], in assay [3], in [4], in [13] and in assay [6] was “inactive” throughout. The Potency result in assay [7], in assay [8], in assay [9], in [10], in assay [15] and in assay [11] was “inactive” throughout. Moreover, the Potency result in assay [12] was “inactive”.
Take `O=C(O)c1ccc2c(c1)nc(Nc1cccc(Cl)c1)c1ccncc12`: the Potency result in assay [1] was “inactive”. The Potency in assay [2] was 4690 nM (active); in assay [3], 7430 nM (active); in assay [4], 4690 nM (active); in assay [13], 7690 nM (active); in [6], 2350 nM (active); in assay [14] it was 18700 nM (active). Besides, the Potency in assay [7] was 4690 nM (active); in assay [8], 12100 nM (active); in [9] it was 2640 nM (active); in assay [10] it was 7430 nM (active); in [15], 19300 nM (active); in [16], 14800 nM (active). In addition, the Potency in assay [11] was 3060 nM (active); in assay [12], 9350 nM (active).
Take `CN1CCN(c2ccc3nc(-c4c(N)c5c(F)cccc5[nH]c4=O)[nH]c3c2)CC1`: the Potency is 14700 nM (active) in assay [1]; 20900 nM (active) in [3]; 14800 nM (active) in [4]; 15300 nM (active) in assay [13]; 3720 nM (active) in assay [6]; 18700 nM (active) in assay [14]. For the same compound, the Potency in [7] is 5900 nM (active); in [8], 15200 nM (active); in assay [9], 16600 nM (active); in assay [10], 4690 nM (active); in [15] it was 17200 nM (active); in [11], 1720 nM (active). For the same compound, the Potency in assay [12] was 18700 nM (active). The Potency entry in assay [2] is “inactive”.
Turning to `COCCn1c2c([n+](Cc3cnccn3)c1C)C(=O)c1ccccc1C2=O`, the Potency is 65.8 nM (active) in [1]; 11.8 nM (active) in [2]; 13.2 nM (active) in assay [3]; 5.9 nM (active) in assay [4]; 153 nM (active) in assay [13]; 118 nM (active) in [14]. Also, the Potency was 37.2 nM (active) in [7]; 482 nM (active) in assay [8]; 209 nM (active) in assay [9]; 4.7 nM (active) in assay [10]; 34.3 nM (active) in [15]; 33.2 nM (active) in assay [16]. For the same compound, the results for the Potency in [11] and in assay [12] were 15.3 nM (active) and 11.8 nM (active), respectively.
As to `Clc1cccc(-c2nnnn2Cc2cccnc2)c1Cl`, the Potency entry in [1], in [2], in assay [3], in assay [4], in [13] and in assay [6] was “inactive” each time. Further, the Potency entry in assay [14], in assay [7], in assay [8], in assay [9], in assay [10] and in assay [15] was “inactive” in each case. The Potency entry in assay [16], in [11] and in [12] was “inactive” throughout.
`C[C@]1(CO)CN(c2cc(C(=O)Nc3ccc4c(c3)-c3c(c(C(N)=O)nn3-c3ccc(F)cc3)CC4)c(Cl)cn2)C[C@@]1(C)CO`: the Potency in assay [1] is 18600 nM (active); in assay [2] it was 11800 nM (active); in assay [3], 6620 nM (active); in assay [4] it was 9350 nM (active); in [13], 5440 nM (active); in assay [6], 5900 nM (active). The Potency is 16600 nM (active) in assay [7]; 19200 nM (active) in [8]; 5900 nM (active) in assay [9]; 5260 nM (active) in [10]; 18700 nM (active) in [16]; 10900 nM (active) in assay [11].
For `CCCCOc1c(C(=O)c2c(F)cc(C)cc2F)cnc2n[nH]cc12`, the Potency entry in [1] and in assay [16] was “inactive” throughout. The Potency in assay [2] is 11800 nM (active); in assay [3] it was 1180 nM (active); in [4], 2350 nM (active); in assay [13], 17200 nM (active); in [6] it was 2350 nM (active); in assay [7], 3720 nM (active). The Potency was 2960 nM (active) in assay [9]; 4180 nM (active) in assay [10]; 6110 nM (active) in [15]; 5440 nM (active) in [11]; 18700 nM (active) in [12].

The values above are taken from PubChem BioAssay (NCATS).
